Reference: PubChem BioAssay (Tox21)
Results filed as inconclusive are left out. Values without a mark were called inactive. Calls follow the shape of the dose curve; as a rule, active = well fitted cell-killing curve with a large enough effect in the repeat runs; inconclusive = weak or mixed curves, or effect the other way; inactive = no such curve, though single readings can be large or run the other way.
% is scaled to controls: 0 for no effect and ±100 for the full control effect.

Test: qHTS assay to identify small molecule agonists of the vitamin D receptor (VDR) signaling pathway - cell viability counter screen (AID 743224); also: nearly all actives have a fitted effect of over 50% in size
Details: VDR-bla HEK293T viability, CellTiter-Glo luminescence, 16 h; series mostly up to 62.6 µM; activity change, negative = cytotoxicity: at the top concentration
Description: U.S. Tox21 Program National Center for Advancing Translational Sciences [NCATS] NIH Chemical Genomics Center [NCGC] U.S. Environmental Protection Agency [EPA] National Institutes of Environmental Health Sciences [NIEHS] National Toxicology Program [NTP] U.S. Food and Drug Administration [FDA] Tox21 Assay Overview: The vitamin D receptor (VDR), a member of nuclear hormone receptor superfamily, plays a critical role in calcium homeostasis and bone metabolism. It is also involved in cell differentiation and growth, and thrombogenicity. […] The cytotoxicity of the Tox21 compound library against the VDR-bla cell line was tested in parallel by measuring the cell viability using CellTiter-Glo assay (Promega, Madison, WI) in the same wells.
Tox21 Assay Protocol Summary: VDR-bla cells were dispensed at 2,000 cells/6 uL/well into black wall/clear-bottom 1536-well plates using a Multidrop Combi (Thermo Fisher Scientific, Waltham, MA) dispenser. After the assay plates were incubated at a 37C and 5% CO2 for 4 h, 23 nL of compounds dissolved in DMSO, positive controls or DMSO only was transferred to the assay plate by a Pintool station (Kalypsys, San Diego, CA). The plates were incubated at 37C and 5% CO2 for 16 h. After 1 uL of LiveBLAzerTM B/G FRET substrate was added using a Bioraptr Flying Reagent Dispenser (FRD) workstation (Beckman Coulter, Indianapolis, IN, USA), the plates were incubated at room temperature for 2 h, and fluorescence intensity was measured by an Envision plate reader (PerkinElmer, Shelton, CT). For cell viability readout that measures cytotoxicity, 3 ul/well of CellTiter-Glo reagent was added into the assay plates using a FRD. After 30 min incubation at room temperature, the luminescence intensity in the plates was measured using a ViewLux (PerkinElmer) plate reader.
In the case of `CC1=C(CC(=O)O)c2cc(F)ccc2/C1=C\c1ccc(S(C)(=O)=O)cc1`, the “activity change, negative = cytotoxicity” value is reported as 6.07%.
With `Cc1ccc([N+](=O)[O-])c(N)c1` the “activity change, negative = cytotoxicity” value was -4.85%.
With `CN1CCN(c2c(F)cc3c(=O)c(C(=O)O)cn(CCF)c3c2F)CC1` the “activity change, negative = cytotoxicity” value was 11%.
In the case of `CCCCCCn1c(=O)c2c(ncn2C)n(C)c1=O`, the “activity change, negative = cytotoxicity” value is reported as 21.3%.
With `COc1nc(C)nc(NC(=O)NS(=O)(=O)c2ccccc2OCCCl)n1` the “activity change, negative = cytotoxicity” value was 12%.
For `CCN(CC)CC1CCCCN1CC(=O)N1c2ccccc2C(=O)Nc2cccnc21` (stereo not given), the “activity change, negative = cytotoxicity” value was -9.19%.
With `CCCCCCC` the “activity change, negative = cytotoxicity” value was 13.7% [at 81.1 µM].
For `CCC/C=C/CO`, the “activity change, negative = cytotoxicity” value was 13.1%.
With `CS(=O)(=O)c1ccc([C@@H](O)[C@@H](CF)NC(=O)C(Cl)Cl)cc1` the “activity change, negative = cytotoxicity” value was 7.8%.
With `OCCN1CCN(CCO)CC1` the “activity change, negative = cytotoxicity” value was -0.26% [at 81.1 µM].
In the case of `CCc1cc2cc(OC)c(OC)cc2c(Cc2ccccc2)n1`, the “activity change, negative = cytotoxicity” value is reported as 3.53%.
For `COc1ccc(Nc2ccc(OC)cc2)cc1`, the “activity change, negative = cytotoxicity” value was 2.59% [at 81.1 µM].
With `CCCN(CCC)C(=O)C(CCC(=O)O)NC(=O)c1ccccc1` (stereo not given) the “activity change, negative = cytotoxicity” value was -0.0198%.
In the case of `CC1(C)S[C@@H]2[C@H](NC(=O)C(C(=O)O)c3ccccc3)C(=O)N2[C@H]1C(=O)O` (stereo not given in full), the “activity change, negative = cytotoxicity” value is reported as -4.19%.
For `C=CCc1cc(OC)c(O)c(C(=O)NCCO)c1`, the “activity change, negative = cytotoxicity” value was -0.038%.
For `NCCCN1CCN(CCCN)CC1`, the “activity change, negative = cytotoxicity” value was -5.55%.
For `ClC(Cl)Cl`, the “activity change, negative = cytotoxicity” value was 1.64%.
With `CCCCCCCCCC/C=C/C#N` the “activity change, negative = cytotoxicity” value was 19.4%.
With `O=C1Nc2ccc([N+](=O)[O-])cc2C1=O` the “activity change, negative = cytotoxicity” value was 0.48%.
For `CO[Si](C)(C)OC`, the “activity change, negative = cytotoxicity” value was 1.29%.
For `O=c1[nH]cnc2c1ncn2[C@@H]1O[C@H](CO)[C@@H](O)[C@H]1O`, the “activity change, negative = cytotoxicity” value was 8.09%.
In the case of `CN1CCN(C2=Nc3ccccc3Oc3ccc(Cl)cc32)CC1`, the “activity change, negative = cytotoxicity” value is reported as -3.43%.
With `COc1cc(C)ccc1C(C)C` the “activity change, negative = cytotoxicity” value was 10.8%.
With `O=S(=O)(O)C(F)(F)F` the “activity change, negative = cytotoxicity” value was 11.4%.
In the case of `C1CCOC1`, the “activity change, negative = cytotoxicity” value is reported as 6.3% [at 81.1 µM].
For `O=C1CCCc2ccccc21`, the “activity change, negative = cytotoxicity” value was 15.6% [at 81.1 µM].
With `CCCC1CCC(=O)O1` (stereo not given) the “activity change, negative = cytotoxicity” value was 8.29%.
In the case of `COc1cc(Cl)ccc1Cl`, the “activity change, negative = cytotoxicity” value is reported as 5.85% [at 81.1 µM].
For `C[C@@H]1CN(c2c(F)c(N)c3c(=O)c(C(=O)O)cn(C4CC4)c3c2F)C[C@H](C)N1`, the “activity change, negative = cytotoxicity” value was -1.04% [at 29.1 µM].
For `CCCCCCCCOC(=O)CCCCCCCCC(=O)OCCCCCCCC`, the “activity change, negative = cytotoxicity” value was 1.97%.
With `N#Cc1ccc(C(c2ccc(C#N)cc2)n2cncn2)cc1` the “activity change, negative = cytotoxicity” value was 17.3%.
In the case of `CN1CCC[C@@H]1Cc1c[nH]c2ccc(CCS(=O)(=O)c3ccccc3)cc12`, the “activity change, negative = cytotoxicity” value is reported as -0.469%.
With `CCCCNCCCC` the “activity change, negative = cytotoxicity” value was 0.108%.
In the case of `CC(C)C(=O)OCC(C)(C)C(O)C(C)C` (stereo not given), the “activity change, negative = cytotoxicity” value is reported as 11.2% [at 81.1 µM].
For `OCCN(CCO)c1ccccc1`, the “activity change, negative = cytotoxicity” value was 0.672%.
For `Cc1cc2c(s1)Nc1ccccc1N=C2N1CCN(C)CC1`, the “activity change, negative = cytotoxicity” value was -0.323%.
In the case of `COc1ccc(S(=O)(=O)Nc2nnc(CC(C)C)s2)cc1`, the “activity change, negative = cytotoxicity” value is reported as 20.5%.
In the case of `CC(C)Nc1nc(N)nc(Cl)n1`, the “activity change, negative = cytotoxicity” value is reported as 4.97%.
For `O=C(O)c1cccc(Cl)c1Cl`, the “activity change, negative = cytotoxicity” value was -17.2%.
With `CC(=O)OC(C)OC(C)=O` the “activity change, negative = cytotoxicity” value was -2.26% [at 81.1 µM].
